Experimental data taken from PubChem BioAssay AID540364 (The Scripps Research Institute Molecular Screening Center, 2011).
Hit rate of the full screen: of about 360,000 compounds, about 2,000 (0.56%) were called active. Many of the other results were omitted from the sample, so actives are more common in it than they were. Values without a mark were called inactive.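 How the source made its calls: active means activation above the average of all compounds screened plus 3 SD, cutoff fixed separately per campaign (cut at about 7.5% in these data); inactive means the rest.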

Assay: GAA850 frataxin promoter reporter upregulation – cell-based, luciferase luminescence, HEK293 lucGAA850, primary screen (AID 540364);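 further: 0% = DMSO wells and 100% = 10 µM SAHA wells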
Conditions: HEK293 lucGAA850 FXN promoter luciferase reporter, 24 h; at 6 µM; hits give high values; percent of 10 µM SAHA response

Structure (SMILES) | activation
CC(C)(C)NC(=O)NCc1ccco1 | 0.33%
CSc1ccc(CN2CCC2(C)C(=O)NCc2ccccc2Br)cc1 (stereo unspecified) | 0.95%
CC(=O)Nc1cccc(-c2nc3ccccc3s2)c1C | 1.28%
Cc1cccc(C(=O)Nc2nnc(S(=O)(=O)N3CCCCCC3)s2)c1 | -0.31%
CN(C)C(=S)N=c1ssc(=S)n1Cc1ccco1 | 16.1% (active)
COc1ccc(OC)c(NC(=O)CSc2nc3cccnc3n2C)c1 | 1.38%
NC(=O)NCCCC(=O)O | 1.1%
COC(=O)[C@]1(Cc2ccccc2)N[C@H](CN(C)S(=O)(=O)c2ccc(OC(F)(F)F)cc2)[C@@H]2C(=O)N(Cc3ccccc3)C(=O)[C@@H]21 | -3.69%
Fc1ccc2nc(Nc3nc4c(s3)CCCC4)sc2c1 | 5.51%
CC[C@]1(C(=O)OC)[C@H]2C(=O)N(Cc3ccccc3)C(=O)[C@H]2[C@H]2CN=C(SCc3ccc(Cl)cc3)N21 | 17.8% (active)
O=C1CS(=O)CN1c1ccc(Oc2ccccc2)cc1 (stereo unspecified) | 0.15%
COc1ccccc1-c1cc(C(=O)N2CCCCC2)no1 | 3.83%
O=C(NCCCNC(=O)c1ccccc1Cl)c1cnccn1 | 1.82%
CC[C@]1(C(=O)OC)[C@H]2C(=O)N(Cc3ccccc3)C(=O)[C@H]2[C@H]2CN=C(SCc3ccccc3)N21 | 15.5% (active)
O=C(N[C@H]1C/C=C\C(c2cccc(F)c2)N(Cc2ccccc2)C(=O)C1)OCC1c2ccccc2-c2ccccc21 (stereo partly specified) | -2.16%
COCCn1c(=NC(=O)c2ccccc2[N+](=O)[O-])sc2cc(S(C)(=O)=O)ccc21 | 8.06% (active)
CN(C(=O)c1cc2c(=O)n3ccccc3nc2s1)C1CCCCC1 | 8.38% (active)
CCN(CC)CCNC(=O)c1sc2ncn(CC(=O)Nc3ccc(C)c(Cl)c3)c(=O)c2c1C | 0.29%
Cc1ccc2cc(/C=N/NC(=O)[C@@H]3CCCN3)c(Cl)nc2c1 | 0.79%
CCc1ccc(N(CC(=O)NCc2cccnc2)S(=O)(=O)c2ccccc2)cc1 | -0.07%
CC(=O)c1ccc(N2CCN(C(=O)C3CCN(S(=O)(=O)c4ccc5c(c4)CC(C)N5C(=O)C4CC4)CC3)CC2)cc1 (stereo unspecified) | 1.92%
CC1(C)CC(=O)CC2(C1)NCC(c1ccccc1Cl)c1c2[nH]c2ccccc12 (stereo unspecified) | -7.14%
O=C(CSc1cccc2cccnc12)N/N=C/c1cccnc1 | 15.3% (active)

Structure (SMILES) | activation
Cc1ccc(C(NC(=O)C2CCN(CCOc3ccc(Cl)cc3Cl)CC2)c2ccccn2)cc1 (stereo unspecified) | 1.16%
N#CCSc1nc2ccc(N3CCOCC3)cc2c(=O)n1CCc1ccccc1 | -2.84%
CCOC(=O)c1cc2cc(C)ccc2[nH]1 | 7.85% (active)
COC(=O)CNC(=O)c1ccccc1[N+](=O)[O-] | 1.03%
Nc1nc(NCCCN2CCOCC2)nc(Nc2ccccc2)c1[N+](=O)[O-] | 0.67%
CCCCN(CC(=O)NC(C)(C)C)C(=O)C(=O)Nc1ccc2c(c1)OCCO2 | 0.41%
COCC(C)n1c(SCc2ccc(C(=O)OC)o2)nc2ccccc2c1=O (stereo unspecified) | 2.64%
CCOC(=O)C1Sc2[nH]c(=O)sc2C(c2ccc(Cl)cc2)C1C(=O)OCC (stereo unspecified) | -10.5%
COCc1cc(=O)oc2cc(NS(=O)(=O)c3ccc(C)cc3)ccc12 | 0.66%
Cc1nn(-c2ccccc2)c(C)c1/C=N/NC(=O)CSc1nc2ccccc2c(=O)n1-c1ccccc1 | 0.81%
CCC(C)(C(=O)NC1CCCC1)N(C(=O)CNC(C)=O)c1ccc(C)cc1 (stereo unspecified) | -0.84%
O=C(O)c1ccc(N/N=C/c2ccc3ncccc3c2)cc1 | -3.19%
COc1cccc(-n2cc3c(c2-c2ccccc2)c(=O)n(C)c(=O)n3C)c1 | 1.09%
COc1ccc2cc(CCl)c(Cl)nc2c1 | 2.75%
Nn1cnnc1N/N=C/c1cc([N+](=O)[O-])c(Cl)cc1Cl | -1.71%
N#C/C(=C(\O)CCl)c1nnc2n1CCCCC2 | -0.95%
OC(c1ccc(Cl)c(F)c1)c1ncc(-c2ccccc2Cl)[nH]1 (stereo unspecified) | 0.22%
Cc1cc(C(=O)N/N=C\C(Br)=C\c2ccccc2)c(C)o1 | 11.4% (active)
Cn1c(=NC(=O)c2ccc3c(c2)OCCO3)sc2cc(S(C)(=O)=O)ccc21 | -0.86%
Cc1nc(-c2ccc(F)cc2)c(CC(=O)N2CCN(S(=O)(=O)c3ccc(F)cc3)CC2)s1 | 1.58%
CCc1nnc(NC(=O)CSc2nnc(COc3ccc(C#N)cc3)n2-c2ccccc2)s1 | 0.66%
CC(=O)Oc1ccc(OC(C)=O)c2c1C1C=CC2CC1 | 0.61%
CC(C)c1cc(C(=O)N/N=C/C(Br)=C/c2ccccc2)n[nH]1 | 9.41% (active)
